Records with an inconclusive call do not appear. Values without a mark were called inactive. Calls of active or inactive are those of the source. Unless noted, the call rests on the fitted dose curve; in most records, active means well fitted curve in the direction sought with a large enough effect in the repeat runs; inconclusive means weak or mixed curves; inactive means no such curve, though single readings can be large; an effect the other way counts as inactive or inconclusive.

Assay [1] can be described thus: qHTS assay to identify small molecule antagonists of the thyroid receptor (TR) signaling pathway (AID 743065). Further: nearly all actives have a fitted effect of over 55% in size. Further: potency means the concentration at half of the fitted maximal effect. A digest of the protocol:
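GH3.TRE-Luc rat pituitary cells carrying two TR response elements driving luciferase were plated for 4 h, given compound plus 1 nM T3 (final), and incubated 23.5 h at 37 C. ONE-Glo luminescence measured reporter inhibition; CellTiter-Fluor fluorescence tracked cytotoxicity.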
(In general: In qHTS, concentration-response curves come from the screen itself.)

Assay [2] relates to thyroid hormone receptor (rat, GH3 cells). The assay can be described thus: qHTS assay to identify small molecule agonists of the thyroid receptor (TR) signaling pathway (AID 743066; calls by dose curve).
Assay [3] concerns the target Estrogen receptor (Homo sapiens) (UniProt P03372). Description: qHTS assay to identify small molecule antagonists of the estrogen receptor alpha (ER-alpha) signaling pathway (AID 743069; active means well fitted curve in the direction sought with a large enough effect in the signal ratio in the repeat runs, not every such curve was filed as active; the % refers to the signal ratio). A digest of the protocol:
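Estradiol-stimulated ER-alpha-UAS-bla HEK293 cells, 18 hr compound exposure at 37C. LiveBLAzer B/G substrate, 2 hr RT, fluorescence read.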

The nature of assay [4]: qHTS assay to identify small molecule antagonists of the estrogen receptor alpha (ER-alpha) signaling pathway - cell viability counter screen (AID 743074; calls by dose curve;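 further: HEK293 cells carrying ER-alpha-UAS-bla reporter stimulated with 17beta-estradiol; nearly all actives have a fitted effect of over 45% in size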).
Assay [5] concerns the target Estrogen receptor (Homo sapiens) (UniProt P03372). The assay can be described thus: qHTS assay to identify small molecule agonists of the estrogen receptor alpha (ER-alpha) signaling pathway (AID 743075; calls by dose curve;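 further: HEK293 GripTite cells with ER-alpha and UAS-driven beta-lactamase reporter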).
Assay [6] shares this target. Description: qHTS assay to identify small molecule agonists of the estrogen receptor alpha (ER-alpha) signaling pathway using the BG1 cell line (AID 743079). Further: nearly all actives have a fitted effect of over 20% in size. Further: potency means the concentration at half of the fitted maximal effect. The settings on record: BG1Luc4E2 cells, ERE-luciferase agonist, 22 h; activation: at 70.3 µM (top of the series).
Assay [7] can be described thus: qHTS assay to identify small molecule antagonists of the estrogen receptor alpha (ER-alpha) signaling pathway using the BG1 cell line - cell viability counter screen (AID 743081).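 Further: compound given together with 17beta-estradiol as the ER stimulus; nearly all actives have a fitted effect of over 45% in size.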
The target in assay [8] is Aromatase (Homo sapiens) (UniProt P11511). Description: qHTS assay to identify aromatase inhibitors (AID 743083). Further: nearly all actives have a fitted effect of over 55% in size.
Sequence of Aromatase (Homo sapiens) (P11511 whole entry, looked up): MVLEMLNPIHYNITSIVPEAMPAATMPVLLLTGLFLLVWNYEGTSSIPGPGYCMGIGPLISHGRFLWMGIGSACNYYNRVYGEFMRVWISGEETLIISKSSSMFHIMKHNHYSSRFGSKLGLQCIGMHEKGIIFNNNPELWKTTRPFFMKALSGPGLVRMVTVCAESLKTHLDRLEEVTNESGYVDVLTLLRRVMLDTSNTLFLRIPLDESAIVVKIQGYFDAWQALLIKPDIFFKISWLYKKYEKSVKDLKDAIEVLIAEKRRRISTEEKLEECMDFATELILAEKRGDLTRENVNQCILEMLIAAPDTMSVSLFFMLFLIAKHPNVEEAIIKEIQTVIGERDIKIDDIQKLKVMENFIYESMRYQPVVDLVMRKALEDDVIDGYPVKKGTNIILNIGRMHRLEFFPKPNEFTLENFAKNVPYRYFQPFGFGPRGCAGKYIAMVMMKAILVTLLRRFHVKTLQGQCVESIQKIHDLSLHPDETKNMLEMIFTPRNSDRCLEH
A short description of assay [9]: qHTS assay to identify aromatase inhibitors - cell viability counter screen (AID 743084).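 Further: cells stimulated with testosterone during compound exposure; nearly all actives have a fitted effect of over 55% in size.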
The nature of assay [10]: qHTS assay to identify small molecule antagonists of the estrogen receptor alpha (ER-alpha) signaling pathway using the BG1 cell line (AID 743080; calls by dose curve;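 further: BG1 cells stimulated with 17beta-estradiol alongside compound; nearly all actives have a fitted effect of over 25% in size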). An outline of the steps: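 Quantitative HTS on the Tox21 10K library: BG1 cells with endogenous ER-alpha and ERE-luciferase reporter, 17beta-estradiol stimulation, 21.5 h compound exposure, luminescence endpoint with parallel fluorescence cytotoxicity counter-read.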

Sequence of Estrogen receptor (Homo sapiens) (P03372 whole entry, looked up): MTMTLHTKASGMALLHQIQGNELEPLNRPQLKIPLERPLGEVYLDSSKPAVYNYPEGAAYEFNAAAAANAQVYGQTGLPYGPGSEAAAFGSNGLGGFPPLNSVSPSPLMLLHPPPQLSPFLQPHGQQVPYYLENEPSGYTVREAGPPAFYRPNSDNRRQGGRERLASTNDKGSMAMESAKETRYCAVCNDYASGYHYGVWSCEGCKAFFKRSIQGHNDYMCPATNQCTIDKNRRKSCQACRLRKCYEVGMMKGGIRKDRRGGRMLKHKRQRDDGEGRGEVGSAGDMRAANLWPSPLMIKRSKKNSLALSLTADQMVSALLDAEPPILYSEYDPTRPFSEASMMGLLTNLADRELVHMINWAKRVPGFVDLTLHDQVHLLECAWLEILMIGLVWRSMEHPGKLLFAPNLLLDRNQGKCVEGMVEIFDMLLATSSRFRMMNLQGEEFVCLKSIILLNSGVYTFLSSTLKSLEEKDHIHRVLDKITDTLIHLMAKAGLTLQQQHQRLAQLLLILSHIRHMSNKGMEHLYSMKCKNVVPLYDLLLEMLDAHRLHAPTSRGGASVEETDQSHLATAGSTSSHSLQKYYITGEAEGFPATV

For `CCOC(=O)OCC`, the Potency result in [1], in assay [3], in [4], in [5], in assay [6] and in [7] was “inactive” each time. Moreover, the Potency result in [8] and in [9] was “inactive” throughout. Moreover, the outcome in assay [2] was inactive.

With `CNC(=O)N(c1ccccc1)c1ccccc1`, the Potency result in [1], in [3], in assay [4], in [5], in assay [6] and in assay [10] was “inactive” throughout. Besides, the Potency entry in assay [7], in [8] and in assay [9] was “inactive” throughout. Also, the compound was classed as inactive in assay [2].

For `O=C(O)c1cccnc1C(=O)O`, the Potency result in assay [1], in assay [3], in assay [4], in [5], in assay [6] and in assay [10] was “inactive” each time. Further, the Potency result in [7], in [8] and in [9] was “inactive” in each case. Further, the compound was classed as inactive in assay [2].

Regarding `CC(Cl)C(Cl)Cl` (stereo unspecified), the Potency entry in [1], in [3], in assay [4], in [5], in assay [6] and in assay [10] was “inactive” in each case. Also, the Potency result in assay [7], in assay [8] and in assay [9] was “inactive” throughout. For the same compound, the compound was classed as inactive in assay [2].

Take `CC1CN(c2cc3c(cc2F)c(=O)c(C(=O)O)cn3-c2ccc(F)cc2F)CCN1` (stereo unspecified): the Potency result in assay [1], in assay [3], in assay [4], in assay [5], in [6] and in assay [10] was “inactive” each time. Also, the Potency entry in assay [8] and in [9] was “inactive” each time. Further, the compound was called inactive in [2].

Turning to `Nc1ccc(S(=O)(=O)O)c(N)c1`, the Potency entry in assay [1], in assay [3], in assay [4], in assay [5], in assay [6] and in assay [10] was “inactive” in each case. In addition, the Potency result in assay [7], in assay [8] and in [9] was “inactive” each time. Also, the outcome in assay [2] was inactive.

As to `CC(CCO)CCc1ccccc1` (stereo unspecified), the Potency result in assay [1], in [3], in [4], in [5], in [6] and in [10] was “inactive” in each case. In addition, the Potency result in assay [7], in [8] and in assay [9] was “inactive” throughout. In addition, in assay [2], the outcome was inactive.

In the case of `c1cc[c]([Bi]([c]2ccccc2)[c]2ccccc2)cc1`, the Potency in [1] is 54.5 µM (active); in [6], 21.7 µM (active). The compound was called inactive in assay [2]. The Potency result in [3], in assay [4], in assay [5], in assay [10], in assay [7] and in [8] was “inactive” in each case. Also, the Potency result in assay [9] was “inactive”.

Turning to `C/C=C/C=C/CCCCCCCO`, the Potency in assay [1] is 61.1 µM (active). For the same compound, the compound was called inactive in assay [2]. Besides, the Potency entry in assay [3], in assay [4], in assay [5], in [6], in [10] and in [7] was “inactive” throughout. Moreover, the Potency result in assay [8] was “inactive”.

As to `c1ccc(COCc2ccccc2)cc1`, the Potency entry in [1], in assay [3], in assay [4], in assay [5], in assay [6] and in [10] was “inactive” in each case. For the same compound, the Potency entry in [7], in assay [8] and in assay [9] was “inactive” each time. The outcome in assay [2] was inactive.

Regarding `CCn1cc(C(=O)O)c(=O)c2cc(F)c(N3CCNCC3)nc21`, the Potency entry in [1], in assay [3], in [4], in assay [5], in assay [6] and in assay [10] was “inactive” throughout. Further, the Potency entry in assay [7], in assay [8] and in assay [9] was “inactive” throughout. Besides, the compound was called inactive in [2].

For the compound `Cc1cc(C(=C2C=CC(=Nc3ccc(S(=O)(=O)O)cc3S(=O)(=O)O)C=C2)c2ccc(Nc3ccc(S(=O)(=O)O)cc3)cc2)ccc1N`, the Potency result in assay [1], in assay [3], in assay [4], in [5], in [6] and in [10] was “inactive” throughout. Besides, the Potency result in [7], in assay [8] and in assay [9] was “inactive” throughout. The compound was called inactive in [2].

In the case of `OCC1CC=CCC1` (stereo unspecified), the Potency entry in [1], in assay [3], in assay [4], in assay [5], in assay [6] and in assay [10] was “inactive” throughout. In addition, the Potency entry in assay [7], in assay [8] and in assay [9] was “inactive” in each case. Besides, the compound was classed as inactive in [2].

Regarding `CCCOCCOCCO`, the Potency result in assay [1], in [3], in [4], in assay [5], in assay [6] and in [10] was “inactive” throughout. Further, the Potency entry in [7], in [8] and in assay [9] was “inactive” each time. For the same compound, the result in assay [2] was inactive.

`Nc1ccc(S(=O)(=O)O)cc1`: the Potency result in assay [1], in assay [3], in assay [4], in assay [5], in [10] and in [7] was “inactive” in each case. The Potency entry in assay [8] and in [9] was “inactive” in each case. The outcome in assay [2] was inactive. Moreover, the Potency in [6] was 38.8 µM (active).

As to `CCC(C)(C)C1CCC(O)CC1` (stereo unspecified), the Potency entry in assay [1], in assay [3], in assay [4], in assay [5], in [7] and in [8] was “inactive” throughout. Further, in assay [9], the Potency entry is “inactive”. The result in assay [2] was inactive.

With `OC/C(Br)=C(\Br)CO`, the Potency entry in assay [1], in assay [3], in [4], in assay [5], in assay [7] and in assay [8] was “inactive” in each case. Further, in assay [9], the Potency result was “inactive”. In addition, the outcome in assay [2] was inactive.

For `CC(CCc1ccc2c(c1)OCO2)NN` (stereo unspecified), the Potency result in assay [1], in assay [3], in [5], in [10], in assay [7] and in assay [8] was “inactive” each time. In addition, the Potency entry in assay [9] was “inactive”. Further, the call in assay [2] was inactive.

In the case of `CC1=CC(O)CC(C)(C)C1` (stereo unspecified), the Potency entry in assay [1], in assay [4], in [5], in assay [6], in [10] and in assay [7] was “inactive” throughout. The Potency entry in assay [8] and in assay [9] was “inactive” throughout. Besides, in assay [2], the compound was called inactive.

Take `OCCSc1ccccc1`: the Potency entry in [1], in assay [4], in assay [5], in assay [6], in [10] and in [7] was “inactive” each time. Moreover, the Potency entry in assay [8] and in assay [9] was “inactive” throughout. Besides, the call in assay [2] was inactive.

As to `CCOC(=N)CC(=O)OCC`, the Potency result in [1], in assay [4], in assay [5], in assay [6], in assay [10] and in assay [7] was “inactive” each time. The Potency entry in [8] and in [9] was “inactive” throughout. Also, the outcome in [2] was inactive.

Consider `CC#N`, for which the Potency result in assay [1], in [4], in assay [5], in [6], in [10] and in assay [7] was “inactive” each time. In addition, the Potency result in [8] and in assay [9] was “inactive” each time. In addition, in [2], the call was inactive.

For the compound `Cc1nc2ccccc2s1`, the Potency result in assay [1], in assay [4], in assay [5], in assay [6], in assay [10] and in assay [7] was “inactive” each time. For the same compound, the Potency entry in assay [8] and in assay [9] was “inactive” each time. The compound was called inactive in assay [2].
